Data: PMC7862700, “An all-to-all approach to the identification of sequence-specific readers for epigenetic DNA modifications on cytosine”

Legend:
Assay in all cases: DAPPL (digital affinity profiling via proximity ligation, sequencing); 10 mM Tris-HCl pH 7.5, 50 mM NaCl, 1 mM DTT, 4% glycerol, room temperature, 30 min; GST-TFs on glutathione beads, 16-mer random dsDNA library, 0.1% formaldehyde crosslink after washing; high values mean tight binding
Conditions in all cases: protein: recombinant; tags: N-terminal GST; dsDNA, one strand shown
[1] = target: T1, ERF (Homo sapiens, UniProt P50548 1-548)
T1 sequence: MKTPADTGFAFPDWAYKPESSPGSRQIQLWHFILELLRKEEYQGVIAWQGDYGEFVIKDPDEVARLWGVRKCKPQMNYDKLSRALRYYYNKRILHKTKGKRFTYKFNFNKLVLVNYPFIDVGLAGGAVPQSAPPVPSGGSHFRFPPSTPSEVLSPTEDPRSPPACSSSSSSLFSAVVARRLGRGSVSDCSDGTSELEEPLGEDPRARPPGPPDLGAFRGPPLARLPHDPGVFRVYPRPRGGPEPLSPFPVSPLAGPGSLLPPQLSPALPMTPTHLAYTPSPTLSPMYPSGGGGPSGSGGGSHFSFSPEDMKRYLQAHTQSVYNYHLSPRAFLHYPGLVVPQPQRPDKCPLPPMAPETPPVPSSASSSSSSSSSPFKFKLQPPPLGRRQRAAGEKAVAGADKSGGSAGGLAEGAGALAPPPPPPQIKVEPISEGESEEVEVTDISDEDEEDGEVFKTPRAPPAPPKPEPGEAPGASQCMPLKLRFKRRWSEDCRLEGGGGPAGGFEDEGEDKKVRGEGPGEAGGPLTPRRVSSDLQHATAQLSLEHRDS
Outline: (§1)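 Each value of binding signal is a hexamer's read frequency for a factor divided by the same hexamer's frequency in the tag-only sample. Barcoded, bead-captured GST fusions of human transcription factors made in yeast were pooled with that sample and incubated with 200 nmole of a random double-stranded 16-mer DNA library in Tris/NaCl/DTT/glycerol buffer at room temperature for 30 min. Washing, 0.1% formaldehyde crosslinking, proximity ligation, PCR and Illumina NextSeq500 sequencing followed.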

[2] = target: T2, ETV3L (Homo sapiens, UniProt Q6ZN32 1-361)
T2 sequence: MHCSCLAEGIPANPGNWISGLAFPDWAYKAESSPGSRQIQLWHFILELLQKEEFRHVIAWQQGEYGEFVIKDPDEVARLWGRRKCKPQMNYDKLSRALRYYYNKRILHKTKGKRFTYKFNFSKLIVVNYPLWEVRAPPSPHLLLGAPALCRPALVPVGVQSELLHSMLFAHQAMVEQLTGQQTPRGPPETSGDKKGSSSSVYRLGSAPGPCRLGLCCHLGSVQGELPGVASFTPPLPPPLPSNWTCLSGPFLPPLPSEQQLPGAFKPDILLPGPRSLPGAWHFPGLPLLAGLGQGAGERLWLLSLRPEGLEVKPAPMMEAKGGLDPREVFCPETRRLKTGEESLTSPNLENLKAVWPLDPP
Outline: as §1

[3] = target: T3, ETS2 (Homo sapiens, UniProt P15036 1-469)
T3 sequence: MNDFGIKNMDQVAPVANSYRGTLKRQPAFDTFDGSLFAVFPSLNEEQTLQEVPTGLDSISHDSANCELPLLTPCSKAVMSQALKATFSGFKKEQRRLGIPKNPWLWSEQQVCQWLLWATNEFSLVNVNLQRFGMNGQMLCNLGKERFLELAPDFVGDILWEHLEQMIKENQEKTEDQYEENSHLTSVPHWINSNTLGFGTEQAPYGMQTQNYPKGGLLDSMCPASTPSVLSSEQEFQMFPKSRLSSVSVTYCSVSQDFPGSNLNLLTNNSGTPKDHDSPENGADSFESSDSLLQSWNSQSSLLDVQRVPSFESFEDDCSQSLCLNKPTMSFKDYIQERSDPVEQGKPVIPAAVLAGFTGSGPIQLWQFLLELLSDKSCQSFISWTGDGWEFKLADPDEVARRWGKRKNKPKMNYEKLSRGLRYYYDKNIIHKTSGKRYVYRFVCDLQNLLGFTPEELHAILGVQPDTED
Outline: as §1

[4] = target: T4, SPDEF (Homo sapiens, UniProt O95238 1-335)
T4 sequence: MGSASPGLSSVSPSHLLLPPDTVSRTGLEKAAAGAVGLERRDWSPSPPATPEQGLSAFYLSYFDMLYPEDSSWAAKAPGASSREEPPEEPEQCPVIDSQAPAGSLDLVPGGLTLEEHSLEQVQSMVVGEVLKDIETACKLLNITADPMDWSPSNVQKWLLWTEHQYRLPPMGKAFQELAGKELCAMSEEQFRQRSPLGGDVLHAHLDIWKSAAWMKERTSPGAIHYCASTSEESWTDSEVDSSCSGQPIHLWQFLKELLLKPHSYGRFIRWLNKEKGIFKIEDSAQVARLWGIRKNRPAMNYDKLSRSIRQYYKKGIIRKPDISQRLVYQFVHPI
Outline: as §1

[5] = target: T5, ETV7 (Homo sapiens, UniProt Q9Y603 1-341)
T5 sequence: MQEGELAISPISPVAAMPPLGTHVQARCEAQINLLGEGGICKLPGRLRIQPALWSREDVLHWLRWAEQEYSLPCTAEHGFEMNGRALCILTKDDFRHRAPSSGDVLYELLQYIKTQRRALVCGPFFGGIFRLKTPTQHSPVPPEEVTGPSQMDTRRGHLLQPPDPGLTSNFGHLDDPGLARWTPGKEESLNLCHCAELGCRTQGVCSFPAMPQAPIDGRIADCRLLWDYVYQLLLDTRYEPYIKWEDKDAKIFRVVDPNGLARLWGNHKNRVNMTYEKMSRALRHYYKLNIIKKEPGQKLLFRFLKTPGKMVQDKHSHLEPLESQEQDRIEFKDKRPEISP
Outline: as §1

[6] = target: T6, ELF5 (Homo sapiens, UniProt Q9UKW6-2 1-255)
T6 sequence: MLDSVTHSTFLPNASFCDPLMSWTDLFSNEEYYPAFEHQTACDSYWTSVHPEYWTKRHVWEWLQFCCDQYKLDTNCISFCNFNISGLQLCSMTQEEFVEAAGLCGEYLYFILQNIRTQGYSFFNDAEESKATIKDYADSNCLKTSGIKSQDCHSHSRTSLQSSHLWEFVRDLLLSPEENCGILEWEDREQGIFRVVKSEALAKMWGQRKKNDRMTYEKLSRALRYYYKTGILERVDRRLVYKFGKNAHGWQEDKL
Outline: as §1

[7] = target: T7, ETV3 (Homo sapiens, UniProt P41162-2 1-143)
T7 sequence: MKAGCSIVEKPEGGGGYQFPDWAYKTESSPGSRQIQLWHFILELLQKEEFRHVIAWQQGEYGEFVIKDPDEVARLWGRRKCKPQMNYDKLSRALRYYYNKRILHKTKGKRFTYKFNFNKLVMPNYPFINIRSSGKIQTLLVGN
Outline: as §1

[8] = target: ETV6 (Homo sapiens, UniProt P41212 1-452)
Outline: as §1

Chain of ETV6 (P41212 whole entry): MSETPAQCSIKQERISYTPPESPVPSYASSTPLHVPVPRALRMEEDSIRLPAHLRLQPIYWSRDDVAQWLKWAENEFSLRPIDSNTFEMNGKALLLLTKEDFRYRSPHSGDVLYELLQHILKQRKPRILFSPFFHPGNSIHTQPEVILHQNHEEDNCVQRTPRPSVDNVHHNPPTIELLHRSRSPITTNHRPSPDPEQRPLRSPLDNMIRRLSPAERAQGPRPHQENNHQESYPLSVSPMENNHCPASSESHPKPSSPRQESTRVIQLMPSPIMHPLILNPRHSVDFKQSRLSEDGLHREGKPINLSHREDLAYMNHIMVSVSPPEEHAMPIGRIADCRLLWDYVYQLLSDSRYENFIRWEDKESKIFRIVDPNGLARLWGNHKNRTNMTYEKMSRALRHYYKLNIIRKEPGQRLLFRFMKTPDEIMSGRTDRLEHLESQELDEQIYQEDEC

Sequence	binding signal [1]	binding signal [2]	binding signal [3]	binding signal [4]	binding signal [5]	binding signal [6]	binding signal [7]	binding signal [8]
GAAAAT	1.18 fold enrichment (6-mer frequency, TF over GST control)	1.15 fold enrichment (6-mer frequency, TF over GST control)	1.13 fold enrichment (6-mer frequency, TF over GST control)	1.05 fold enrichment (6-mer frequency, TF over GST control)	1.2 fold enrichment (6-mer frequency, TF over GST control)	1.17 fold enrichment (6-mer frequency, TF over GST control)	1.07 fold enrichment (6-mer frequency, TF over GST control)	1.19 fold enrichment (6-mer frequency, TF over GST control)
TTCACT	1.42 fold enrichment (6-mer frequency, TF over GST control)	1.4 fold enrichment (6-mer frequency, TF over GST control)	1.41 fold enrichment (6-mer frequency, TF over GST control)	1.32 fold enrichment (6-mer frequency, TF over GST control)	1.36 fold enrichment (6-mer frequency, TF over GST control)	1.32 fold enrichment (6-mer frequency, TF over GST control)	1.3 fold enrichment (6-mer frequency, TF over GST control)	1.23 fold enrichment (6-mer frequency, TF over GST control)
AACTCA	1.18 fold enrichment (6-mer frequency, TF over GST control)	1.18 fold enrichment (6-mer frequency, TF over GST control)	1.28 fold enrichment (6-mer frequency, TF over GST control)	1.22 fold enrichment (6-mer frequency, TF over GST control)	1.2 fold enrichment (6-mer frequency, TF over GST control)	1.22 fold enrichment (6-mer frequency, TF over GST control)	1.26 fold enrichment (6-mer frequency, TF over GST control)	1.34 fold enrichment (6-mer frequency, TF over GST control)
TCCTTG	1.39 fold enrichment (6-mer frequency, TF over GST control)	1.29 fold enrichment (6-mer frequency, TF over GST control)	1.28 fold enrichment (6-mer frequency, TF over GST control)	1.48 fold enrichment (6-mer frequency, TF over GST control)	1.22 fold enrichment (6-mer frequency, TF over GST control)	1.95 fold enrichment (6-mer frequency, TF over GST control)	1.36 fold enrichment (6-mer frequency, TF over GST control)	1.19 fold enrichment (6-mer frequency, TF over GST control)
TTGACT	1.18 fold enrichment (6-mer frequency, TF over GST control)	1.09 fold enrichment (6-mer frequency, TF over GST control)	1.14 fold enrichment (6-mer frequency, TF over GST control)	1.15 fold enrichment (6-mer frequency, TF over GST control)	1.22 fold enrichment (6-mer frequency, TF over GST control)	1.08 fold enrichment (6-mer frequency, TF over GST control)	1.15 fold enrichment (6-mer frequency, TF over GST control)	1.24 fold enrichment (6-mer frequency, TF over GST control)
TCTAAA	1.17 fold enrichment (6-mer frequency, TF over GST control)	1.18 fold enrichment (6-mer frequency, TF over GST control)	1.21 fold enrichment (6-mer frequency, TF over GST control)	1.21 fold enrichment (6-mer frequency, TF over GST control)	1.18 fold enrichment (6-mer frequency, TF over GST control)	1.16 fold enrichment (6-mer frequency, TF over GST control)	1.28 fold enrichment (6-mer frequency, TF over GST control)	1.12 fold enrichment (6-mer frequency, TF over GST control)
TTTTAC	1.3 fold enrichment (6-mer frequency, TF over GST control)	1.32 fold enrichment (6-mer frequency, TF over GST control)	1.44 fold enrichment (6-mer frequency, TF over GST control)	1.32 fold enrichment (6-mer frequency, TF over GST control)	1.52 fold enrichment (6-mer frequency, TF over GST control)	1.27 fold enrichment (6-mer frequency, TF over GST control)	1.45 fold enrichment (6-mer frequency, TF over GST control)	1.33 fold enrichment (6-mer frequency, TF over GST control)
ATTTTT	1.21 fold enrichment (6-mer frequency, TF over GST control)	1.2 fold enrichment (6-mer frequency, TF over GST control)	1.1 fold enrichment (6-mer frequency, TF over GST control)	1.15 fold enrichment (6-mer frequency, TF over GST control)	1.19 fold enrichment (6-mer frequency, TF over GST control)	1.16 fold enrichment (6-mer frequency, TF over GST control)	1.17 fold enrichment (6-mer frequency, TF over GST control)	1.17 fold enrichment (6-mer frequency, TF over GST control)
AACAAC	1.35 fold enrichment (6-mer frequency, TF over GST control)	1.25 fold enrichment (6-mer frequency, TF over GST control)	1.33 fold enrichment (6-mer frequency, TF over GST control)	1.27 fold enrichment (6-mer frequency, TF over GST control)	1.3 fold enrichment (6-mer frequency, TF over GST control)	1.28 fold enrichment (6-mer frequency, TF over GST control)	1.37 fold enrichment (6-mer frequency, TF over GST control)	1.35 fold enrichment (6-mer frequency, TF over GST control)
ACGATT	1.4 fold enrichment (6-mer frequency, TF over GST control)	1.28 fold enrichment (6-mer frequency, TF over GST control)	1.26 fold enrichment (6-mer frequency, TF over GST control)	1.27 fold enrichment (6-mer frequency, TF over GST control)	1.28 fold enrichment (6-mer frequency, TF over GST control)	1.24 fold enrichment (6-mer frequency, TF over GST control)	1.32 fold enrichment (6-mer frequency, TF over GST control)	1.31 fold enrichment (6-mer frequency, TF over GST control)
TAAGAA	1.11 fold enrichment (6-mer frequency, TF over GST control)	1.09 fold enrichment (6-mer frequency, TF over GST control)	1.03 fold enrichment (6-mer frequency, TF over GST control)	1.06 fold enrichment (6-mer frequency, TF over GST control)	1.12 fold enrichment (6-mer frequency, TF over GST control)	1.03 fold enrichment (6-mer frequency, TF over GST control)	1.07 fold enrichment (6-mer frequency, TF over GST control)	1.08 fold enrichment (6-mer frequency, TF over GST control)
TATATA	1.24 fold enrichment (6-mer frequency, TF over GST control)	1.23 fold enrichment (6-mer frequency, TF over GST control)	1.31 fold enrichment (6-mer frequency, TF over GST control)	1.35 fold enrichment (6-mer frequency, TF over GST control)	1.27 fold enrichment (6-mer frequency, TF over GST control)	1.23 fold enrichment (6-mer frequency, TF over GST control)	1.34 fold enrichment (6-mer frequency, TF over GST control)	1.28 fold enrichment (6-mer frequency, TF over GST control)
AAATCC	1.48 fold enrichment (6-mer frequency, TF over GST control)	1.47 fold enrichment (6-mer frequency, TF over GST control)	1.62 fold enrichment (6-mer frequency, TF over GST control)	2.08 fold enrichment (6-mer frequency, TF over GST control)	1.61 fold enrichment (6-mer frequency, TF over GST control)	1.75 fold enrichment (6-mer frequency, TF over GST control)	1.49 fold enrichment (6-mer frequency, TF over GST control)	1.6 fold enrichment (6-mer frequency, TF over GST control)
AAGTCT	1.25 fold enrichment (6-mer frequency, TF over GST control)	1.14 fold enrichment (6-mer frequency, TF over GST control)	1.21 fold enrichment (6-mer frequency, TF over GST control)	1.13 fold enrichment (6-mer frequency, TF over GST control)	1.15 fold enrichment (6-mer frequency, TF over GST control)	1.23 fold enrichment (6-mer frequency, TF over GST control)	1.21 fold enrichment (6-mer frequency, TF over GST control)	1.14 fold enrichment (6-mer frequency, TF over GST control)
TCGATT	1.01 fold enrichment (6-mer frequency, TF over GST control)	1.06 fold enrichment (6-mer frequency, TF over GST control)	1.16 fold enrichment (6-mer frequency, TF over GST control)	1.05 fold enrichment (6-mer frequency, TF over GST control)	1.04 fold enrichment (6-mer frequency, TF over GST control)	1.03 fold enrichment (6-mer frequency, TF over GST control)	1.01 fold enrichment (6-mer frequency, TF over GST control)	1.04 fold enrichment (6-mer frequency, TF over GST control)
